TDP1 inh = blocks human tyrosyl-DNA phosphodiesterase 1 | Q9NUW8 | recombinant TDP1, AlphaScreen DNA substrate cleavage | Potency, µM (titrated, usually from 130 µM), actives largely listed as inhibitors | hit rate 0.28% among 350,000; also: nearly all actives have a fitted effect of over 40% in size
Target sequence (Q9NUW8 whole entry, looked up): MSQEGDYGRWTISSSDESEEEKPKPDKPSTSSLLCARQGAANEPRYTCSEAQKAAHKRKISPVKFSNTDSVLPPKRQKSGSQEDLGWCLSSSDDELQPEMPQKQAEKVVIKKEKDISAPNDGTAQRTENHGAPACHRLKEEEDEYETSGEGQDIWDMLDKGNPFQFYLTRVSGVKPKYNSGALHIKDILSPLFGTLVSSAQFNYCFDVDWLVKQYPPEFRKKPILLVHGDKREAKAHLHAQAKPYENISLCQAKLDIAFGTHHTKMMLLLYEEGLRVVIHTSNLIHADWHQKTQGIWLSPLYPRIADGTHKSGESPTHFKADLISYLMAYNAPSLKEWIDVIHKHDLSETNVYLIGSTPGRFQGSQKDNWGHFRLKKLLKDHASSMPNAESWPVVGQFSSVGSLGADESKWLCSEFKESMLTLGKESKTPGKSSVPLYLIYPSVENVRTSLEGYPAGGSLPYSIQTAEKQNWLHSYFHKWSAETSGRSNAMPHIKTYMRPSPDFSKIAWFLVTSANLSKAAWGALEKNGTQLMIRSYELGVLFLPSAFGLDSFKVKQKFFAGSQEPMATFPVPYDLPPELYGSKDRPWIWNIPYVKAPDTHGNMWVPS
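AlphaScreen read-out: signal falls as enzyme removes the 3' tyrosine-FITC from a 5'-biotinylated DNA oligo (15 nM, 5 min, RT). Enzyme was E. coli-made recombinant Tdp1 at 1 nM, exposed to compound for 15 min beforehand; beads 10 ug/ml, 10 min.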
HepG2 viability = kills HepG2 cells in TGF-b inhibitor counter-screen; HepG2 CAGA-GFP viability, ATP luminescence, 18 h; Potency, µM (top dose mostly 46.1 µM), usual class: cytotoxic; hit rate 0.76% among 410,000
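CellTiter-Glo luminescence gave cytotoxicity after 18 hours at 37 degrees C. The cells were HepG2 CAGA-GFP in 1% FBS DMEM, stimulated with 500 pg/mL TGF-beta after compound addition. %Activity was normalised to no-cell wells (complete cell-killing) and DMSO (no toxicity), and curves were fitted and classified.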
TGFb SMAD3 inh = blocks TGF-b signaling. HepG2 CAGA-GFP TGF-b/SMAD3 reporter, GFP fluorescence, 18 h; TGF-beta stimulated, 500 pg/mL final. Potency, µM (highest dose often 46.1 µM), hits mostly inhibitors. hit rate 1.2% among 410,000; also: nearly all actives have a fitted effect of over 65% in size
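HEPG2 CAGA-GFP, 1000 cells/well; 2 h settle, 37 C; cpd via pin tool; TGF-b 500 pg/mL final; 18 h, 37 C; GFP imaging ex488/em500-530; %Activity normalised to -TGF-b and +DMSO controls; CRC fit, curve class.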
DT40 TDP1 CPT = DT40-hTDP1 cell growth loss with CPT; Potency, µM (doses to about 46.2 µM), most hits filed as inhibitors; AID 686979; chicken DT40 Tdp1-/-;hTDP1 cells + 20 nM CPT, ATP luminescence, 48 h; hit rate 12% among 420,000; also: nearly all actives have a fitted effect of over 55% in size
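Chicken DT40 Tdp1-/- cells stably complemented with human TDP1 were seeded at 400 cells/well in medium containing 20 nM camptothecin, exposed to pin-transferred compounds, and grown at 37 °C for at least 48 hr. Viability was read as ATP luminescence.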
IL1B secr inh = inhibitors of inflammasome signaling (IL-1 beta secretion); activity change, % at 57.5 µM; hit rate 4.7% among 360,000; THP-1 LPS/ATP IL-1B secretion, AlphaLISA, 16 h; active compounds read low; in the data active = activity change below about -50%; inconclusive = mostly about -30% to -49%
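THP-1 cells pretreated 1 hr with compounds (up to 57.5 uM final), then stimulated with LPS (250 ng/mL final) plus ATP (1.25 mM final); secreted IL-1B measured by AlphaLISA after 16 hr, decreased signal indicating inhibition.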
DT40 TDP1 no CPT = qHTS for Inhibitors of human tyrosyl-DNA phosphodiesterase 1 (TDP1): qHTS in cells in absence of CPT. Potency, µM (series often up to 46.2 µM), hits mostly inhibitors. DT40 Tdp1-/- hTDP1 cells, no CPT, ATP luminescence, 48 h. hit rate 15% among 420,000; also: nearly all actives have a fitted effect of over 55% in size
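Luminescent ATP content (CellTiter-Glo) served as the growth readout. Knockout chicken DT40 cells expressing human TDP1 were exposed to compounds without camptothecin for a minimum 48 hr at 37 °C.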
Large screens that a line does not name were inactive. Sampled rows, rich in hits. Any-hit rate of the full collection: about 18%. Unless noted, calls follow the shape of the dose curve; as a rule, active = well fitted curve in the direction sought with a large enough effect; inconclusive = small, poorly fitted or top-dose-only effect, or another doubt; inactive = no such curve, though single readings can be large; an effect the other way counts as inactive or inconclusive.

O=C(CN1C(=O)S/C(=C\c2ccccc2F)C1=O)NC1C=CS(=O)(=O)C1 (stereo not drawn)	DT40 TDP1 CPT 15µM, IL1B secr inh -70, DT40 TDP1 no CPT inconclusive
Clc1ccc(CN2C3=NCCCN3c3ccccc32)cc1Cl	DT40 TDP1 no CPT 15µM (no result: IL1B secr inh)
O=C(c1ccc2c(c1)CCN2S(=O)(=O)c1ccccc1)N1CCN(c2cccc(Cl)c2)CC1	DT40 TDP1 CPT inconclusive, DT40 TDP1 no CPT inconclusive (no result: IL1B secr inh)
CCCCOc1ccc(C(=O)C(CN2CCOCC2)c2ccccc2)cc1 (stereo not drawn)	TGFb SMAD3 inh inconclusive, DT40 TDP1 CPT 13µM, IL1B secr inh -98, DT40 TDP1 no CPT 15µM
CCOC(=O)C1=C(N)Oc2cc(O)ccc2C1c1cccnc1 (stereo not drawn)	DT40 TDP1 CPT 23µM, DT40 TDP1 no CPT inconclusive
Cc1ccc2ncc(C(=O)NCCc3ccc(S(N)(=O)=O)cc3)c(=O)n2c1	TGFb SMAD3 inh inconclusive (no result: IL1B secr inh)
C=CCn1c(-c2cccs2)nc2ccccc21	DT40 TDP1 no CPT 21µM
CC1=C(C(=O)OCc2ccc(C)cc2)C(c2ccccc2F)CC(=O)N1 (stereo not drawn)	TGFb SMAD3 inh 11µM, DT40 TDP1 CPT inconclusive, DT40 TDP1 no CPT inconclusive (no result: IL1B secr inh)
C=CCn1c(=O)c2ccccc2n2nnc(C(=O)OCC)c12	none
CN(Cc1ccccc1)c1ncnc2sccc12	DT40 TDP1 CPT inconclusive, DT40 TDP1 no CPT 12µM
Cc1cc(OC(C)C(=O)NCC2CCCO2)cc(C)c1Cl (stereo not drawn)	none
CN(C)CCN(C)C1CN(CCc2ccccc2)S(=O)(=O)C1 (stereo not drawn)	none (no result: TDP1 inh)
O=C1[C@H]2O[C@@H]2[C@@H](O)[C@H]2[C@H]1CCn1c(=O)n(Cc3cc4c(cc3Cl)OCO4)c(=O)n12	none (no result: HepG2 viability, TGFb SMAD3 inh, DT40 TDP1 CPT, IL1B secr inh, DT40 TDP1 no CPT)
O=C(Nc1ccc(F)cc1)C(c1cccc(F)c1)N1CCN(c2ccncc2)CC1 (stereo not drawn)	DT40 TDP1 CPT inconclusive, DT40 TDP1 no CPT inconclusive (no result: TDP1 inh, HepG2 viability, TGFb SMAD3 inh)
C#CCN(C[C@@H]1[C@@H](OC(=O)NCc2ccc(OC)c(OC)c2)[C@@H](OC(=O)NCc2ccc(OC)c(OC)c2)CN(C(=O)OC(C)C)N1C(=O)OC(C)C)S(=O)(=O)c1ccc(C)cc1	DT40 TDP1 CPT 12µM, IL1B secr inh inconclusive, DT40 TDP1 no CPT 9.2µM (no result: TDP1 inh)
O=S(=O)(NCc1ccccc1)c1cccc2cccnc12	none
C#CCN(C[C@@H]1[C@@H](OC(=O)NCc2ccc(OC)c(OC)c2)[C@@H](OC(=O)NCc2ccc(OC)c(OC)c2)Cn2c(=O)ccc(=O)n21)S(=O)(=O)c1ccc(C)cc1	TGFb SMAD3 inh inconclusive, DT40 TDP1 CPT 16µM, IL1B secr inh -106, DT40 TDP1 no CPT 15µM (no result: TDP1 inh)
Fc1ccc(N2CCN(C3=Nc4cccc5cccc3c45)CC2)cc1	TGFb SMAD3 inh inconclusive, DT40 TDP1 CPT 26µM, IL1B secr inh -52, DT40 TDP1 no CPT 16µM
Cc1cccn2cc(CCNC(=O)c3cccs3)nc12	none (no result: TDP1 inh)
COc1ccc(C(=O)NC2CC(=O)N(c3ccc4c(c3)OCCO4)C2)cc1 (stereo not drawn)	none (no result: IL1B secr inh)
Cc1cc(N2CCN(c3ccccn3)CC2)n2cc(-c3ccccc3)nc2n1	DT40 TDP1 CPT 21µM, DT40 TDP1 no CPT 18µM
O=C(c1ccccc1Cl)N(Cc1ccco1)Cc1ccco1	DT40 TDP1 CPT 21µM, DT40 TDP1 no CPT 15µM (no result: IL1B secr inh)
O=C(O)c1cc(NC(=O)c2ccccc2[N+](=O)[O-])ccc1O	none
O=c1nccc(N/N=C/c2ccccc2O)[nH]1	TGFb SMAD3 inh inconclusive, DT40 TDP1 CPT 0.231µM, DT40 TDP1 no CPT 0.326µM (no result: TDP1 inh)
CN(CCc1ccccc1)C(=O)c1ccc(NC(=O)Cc2cccc(NC(=O)C3CCN(C(=O)C4CC4)CC3)c2)cc1	none (no result: TDP1 inh)
COc1ccc(C(N)c2nccc3cc(OC)c(OC)cc23)cc1OC (stereo not drawn)	DT40 TDP1 CPT inconclusive, IL1B secr inh -83, DT40 TDP1 no CPT inconclusive (no result: TDP1 inh)
COc1ccc(C(=O)Sc2nncc3ccccc23)cc1	none
Cc1ccc(-c2nc(C)sc2CC(=O)OCC(=O)Nc2cccc([N+](=O)[O-])c2)cc1	TGFb SMAD3 inh inconclusive
COC(=O)CN1C(=O)[C@@H]2[C@H](C1=O)[C@@H]1CC(C(=O)OC)=C[C@@H](C(=O)OC)C3C1=C(C(=O)[C@]3(C)NC(=O)c1ccccc1)[C@@H]2C (stereo partly drawn)	none (no result: DT40 TDP1 CPT, IL1B secr inh, DT40 TDP1 no CPT)
C#CCN(C[C@@H]1[C@@H](OC(=O)NC2CC2)[C@@H](OC(=O)NC2CC2)Cn2c(=O)n(CCCCCC)c(=O)n21)S(=O)(=O)c1ccc(C)cc1	DT40 TDP1 CPT inconclusive, DT40 TDP1 no CPT 18µM (no result: TDP1 inh)
Cc1ccc(NC(=O)C2CCCN(C(=O)c3ccc(Cl)cc3)C2)cc1S(=O)(=O)N1CCOCC1 (stereo not drawn)	DT40 TDP1 CPT 21µM, DT40 TDP1 no CPT 16µM
CCOC(=O)c1ccc(NC(=O)Cn2nnc(-c3ccccc3F)n2)cc1	DT40 TDP1 CPT inconclusive, DT40 TDP1 no CPT inconclusive
CCN(CC)CCCNC(=O)c1nn(-c2ccc(C)cc2)c(=O)c2c1c1ccccc1n2C	DT40 TDP1 CPT inconclusive, DT40 TDP1 no CPT inconclusive (no result: IL1B secr inh)
CC1(C)CN(C2CCCCC2)C(=O)[C@H]1CC(=O)Nc1ccccc1	DT40 TDP1 no CPT inconclusive (no result: TDP1 inh)
COc1ccc(C(c2nnnn2Cc2ccc(F)cc2)N2CCN(c3ccc(OC)cc3)CC2)cc1 (stereo not drawn)	DT40 TDP1 CPT 23µM, DT40 TDP1 no CPT 15µM
COc1cc2c(cc1OC)C(C)N(C(=O)c1cc3ccccc3o1)CC2 (stereo not drawn)	DT40 TDP1 CPT 8.2µM, IL1B secr inh -59.4, DT40 TDP1 no CPT inconclusive

Screening data (PubChem BioAssay)
